B2AR arrestin = beta2AR (human) beta-arrestin recruitment activity. P07550. beta-arrestin recruitment to beta2AR, cell-based reporter. Potency, µM (doses to about 46.1 µM), actives largely listed as activators. hit rate 0.02% among 330,000. AID 492947; note: nearly all actives have a fitted effect of over 65% in size
Integrin act MD = activates integrin-mediated alleviation for muscular dystrophy; AID 624291; hit rate 0.064% among 350,000; alpha7betagal myoblasts, beta-gal FDG fluorescence, 48 h; Potency, µM (titrated, usually from 38.3 µM), actives largely listed as activators; note: nearly all actives have a fitted effect of over 60% in size
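Alpha7betagal+/- myoblasts (passage 13) were plated 16-24 hr, then exposed to compounds (1:260 dilution of DMSO stock) for 48 hours at 37C. After MPER lysis, β-galactosidase reporter activity was read as FDG fluorescence (ex 480/em 540) after 30 minutes.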
D3 ag = agonists of human D3 dopamine receptor; P35462; D3R DiscoveRx beta-arrestin cells, luminescence, 90 min; max activation, %; hit rate 0.58% among 410,000; AID 652048; in the data active = max activation above about 30%
Target sequence (P35462 whole entry, looked up): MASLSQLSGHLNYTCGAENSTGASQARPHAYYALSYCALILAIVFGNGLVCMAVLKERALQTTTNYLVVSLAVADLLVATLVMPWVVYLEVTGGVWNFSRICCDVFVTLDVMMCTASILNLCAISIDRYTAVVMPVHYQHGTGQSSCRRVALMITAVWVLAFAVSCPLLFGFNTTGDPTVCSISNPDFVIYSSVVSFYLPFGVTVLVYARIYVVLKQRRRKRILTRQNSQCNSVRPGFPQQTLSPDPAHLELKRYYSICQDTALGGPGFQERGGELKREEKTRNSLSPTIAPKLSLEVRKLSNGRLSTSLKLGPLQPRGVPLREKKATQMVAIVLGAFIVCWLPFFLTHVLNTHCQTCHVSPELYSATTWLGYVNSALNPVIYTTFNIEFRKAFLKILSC
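Cells at 1500/well, incubated overnight, then treated with pinned compounds (dopamine as control) for 90 min at 37 degrees C. DiscoveRx reagent added for 30 - 60 minutes at room temperature; luminescence read.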
D3 antag = D3 dopamine receptor (human) antagonism. P35462. D3R cells, DiscoveRx beta-arrestin luminescence, antagonist mode; active compounds read low. max response, negative = inhibition, %. hit rate 2.5% among 360,000. AID 652054; in the data active = max response below about -50%; inconclusive = no clear call, values can overlap the other calls
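Cells plated overnight at 1500 cells/well, then exposed to library compounds with dopamine controls for 90 minutes at 37 degrees C. DiscoveRx reagent added for 30–60 minutes at room temperature; luminescence read, quantitative HTS format.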
mIDH1 inhibitor = inhibitors of human mutant IDH1 R132H; IDH1-R132H enzyme, NADPH consumption, diaphorase/resazurin fluorescence; AID 602179; Potency, µM (top dose mostly 76.6 µM), hits mostly inhibitors; hit rate 0.093% among 390,000; note: nearly all actives have a fitted effect of over 65% in size
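IDH1-R132H (0.5 ug/mL dispensed) in pH 7.5 Tris buffer was preincubated 30 min with compound, then given a substrate mix of 0.016 mM NADPH and 2 mM alpha-KG for 80 min at room temperature; remaining NADPH was read by diaphorase/resazurin fluorescence.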
Each line names hits and unclear results; the compound was inactive in the other large screens; ! = not confirmed by another sample. This is a sample that favours compounds with a hit; in the whole collection about 2.9% have one here. Unless noted, calls come from the whole dose curve; as a rule, active = well fitted curve in the direction sought with a large enough effect; inconclusive = small, poorly fitted or top-dose-only effect, or another doubt; inactive = no such curve, though single readings can be large; an effect the other way counts as inactive or inconclusive.

CCc1cc(=O)oc2cc(C)cc(OC(C)C(=O)NC3CCN(Cc4ccccc4)CC3)c12 (configuration not stated)	none
CN1c2ccc([N+](=O)[O-])cc2N(C)C1(C)c1ccccc1 (configuration not stated)	D3 antag -62
CCOC(=O)c1c(C)[nH]c(C)c1S(=O)(=O)N1CCCC(C(=O)Nc2ccc(OC)c(OC)c2)C1 (configuration not stated)	none (no result: B2AR arrestin, Integrin act MD, D3 antag)
CCOC(=O)[C@H]1[C@H]2COc3ccc(Br)cc3[C@@H]2N2C(=O)c3cc(OC)c(OC)cc3NC(=O)[C@@]12C	none
O=C(Nc1nc2ccc(F)cc2s1)c1ccccn1	D3 antag -73
O=C(/C=C/NNC(=O)c1ccccc1)c1ccc(Br)cc1	D3 antag -77
COc1ccc(CN2C3CCCC2CC(NC(=O)Nc2ccccc2C)C3)cc1 (configuration not stated)	D3 antag -91.9
Cc1[nH]c2c(C)cccc2c1CCNC(=O)c1ccc2c(c1[N+](=O)[O-])C(=O)c1ccccc1C2=O	D3 antag -56
CCCN1C[C@H](CSC)C[C@@H]2c3cccc4[nH]cc(c34)C[C@H]21	D3 ag 84 (no result: Integrin act MD)
CC(=O)Nc1ccc([N+](=O)[O-])cn1	D3 antag -53
Cc1ccccc1C(=O)Nc1nnc(SC(C)C)s1	Integrin act MD 10µM
COc1ccc(CCNC(=O)c2c(O)c3c([nH]c2=O)CCCC3)cc1	D3 antag -126
CN(C(=O)CSc1cn(CC(=O)N2CCCC2)c2ccccc12)c1ccccc1	none (no result: B2AR arrestin, Integrin act MD, D3 antag)
Cc1ccc(S(=O)(=O)c2nc(S(=O)(=O)c3ccccc3)sc2N2CCN(CCO)CC2)cc1	D3 antag -73.7
Cc1ccc(NC(=O)Cn2c(=O)n(-c3ccc(C)cc3)c(=O)c3ccc(C(=O)NCc4ccccc4Cl)cc32)cc1	none (no result: B2AR arrestin, Integrin act MD, D3 antag)
Clc1ccc(CNCCCSc2ncccn2)cc1	D3 antag -78.4
NC(=O)CC(NC(=O)Cc1cccc2ccccc12)c1ccc(N2CCCCCC2)c([N+](=O)[O-])c1 (configuration not stated)	D3 antag -68.1
Cc1cccc(C(=O)NCc2nnc(SCC(=O)Nc3ccccc3F)n2-c2ccccc2)c1	none (no result: B2AR arrestin, Integrin act MD, D3 antag)
COc1ccc(CN2CCC3CC2c2cc(Cl)ccc23)cc1 (configuration not stated)	D3 antag -59.1 (no result: B2AR arrestin)
Cc1ccc2nc(SCC(=O)c3c(C)[nH]c4ccccc34)[nH]c2c1	none
C=CCN1CCc2c(cc(O)c(O)c2Br)[C@@H](c2ccccc2)C1	D3 ag 83 (no result: B2AR arrestin, Integrin act MD)
CCCCCCSc1cccc(-c2nc3ccc(Cl)cn3c2NCCCC)c1	D3 ag 33! (no result: B2AR arrestin)
O=C1Nc2c(ccc(Cl)c2Cl)C(=O)C1(F)c1ccccc1 (configuration not stated)	Integrin act MD inconclusive
Cc1cccc(-c2noc(CN(C(C)C)S(=O)(=O)c3ccc(Br)cc3)n2)c1	none (no result: B2AR arrestin, Integrin act MD, D3 antag)
COc1ccc(-c2nc(NC(C)=O)sc2-c2ccc(OC)cc2)cc1	none
Cc1ccc(S(=O)(=O)NCCc2nnc3ccc(SCC(=O)Nc4c(C)cc(C)cc4C)nn23)cc1	none (no result: B2AR arrestin, Integrin act MD, D3 antag)
CC1Cc2ccccc2N1CC(=O)Nc1ccc(N2CCOCC2)cc1 (configuration not stated)	none
COc1cccc(-n2c(SCc3ccc(F)cc3)nc3c([nH]c4ccccc43)c2=O)c1	none (no result: B2AR arrestin, Integrin act MD, D3 antag)
O=C(CCCCCNC(=O)N1CCn2c1nc1ccccc12)N[C@@H](Cc1ccccc1)C(=O)O	D3 ag 30.3
O=C(N/N=C(\c1ccccc1)c1ccccn1)c1cccc([N+](=O)[O-])c1	D3 antag -74
CSc1sccc1/C=N/NC(=O)c1ccncc1	none
CN(Cc1c(C(=O)N/N=C/c2cccc(F)c2)nnn1-c1nonc1N)c1ccccc1	Integrin act MD 5.6µM
Cc1ccc(C)c(Cn2c3ccccc3c3cnn(CC(=O)NC4CCCCCC4)c(=O)c32)c1	none (no result: B2AR arrestin, Integrin act MD, D3 antag)
Cc1ccc(NC(=O)c2ccco2)c(NC(=O)c2ccccc2)c1	none
O=C(CN1CCN(c2ccc(F)cc2)CC1)Nc1ccc2c(c1)OCCO2	none
CCc1ccc(-c2nc(CN3CCC(C(=O)N4CCN(c5ccccn5)CC4)CC3)c(C)o2)cc1	none
Cc1ccc(-c2nnc(SCC(=O)NC3CCCC3)nc2-c2ccc(C)cc2)cc1	none (no result: B2AR arrestin, Integrin act MD, D3 antag)
Cc1ccc(-c2nn(C)c(=O)c3ccccc23)cc1S(=O)(=O)NCCN1CCOCC1	D3 antag -53
CCOc1ccc(-c2cc3nc(C4CCN(C(=O)OC(C)(C)C)CC4)c(C(=O)Nc4ccc(C)c(F)c4)cn3n2)cc1	none (no result: B2AR arrestin, Integrin act MD, D3 antag)
Cc1cc(C)cc(C(=O)NC(CC(N)=O)c2ccc(N3CCC(Br)CC3)c([N+](=O)[O-])c2)c1 (configuration not stated)	D3 ag 32.0
Cc1cccc(NS(=O)(=O)c2cccc(C(=O)NCC(C)(C)N3CCOCC3)c2)c1	D3 antag -81
O=C(OCc1nnc(-c2ccccc2)o1)c1cc(S(=O)(=O)N2CCOCC2)c(Cl)cc1Cl	D3 antag -55.3
CCCn1c(=O)c2sccc2n2c(CCCC(=O)Nc3ccc(Oc4ccc(Cl)cc4)cc3)nnc12	none (no result: B2AR arrestin, Integrin act MD, D3 antag)
O=S(=O)(Nc1ccc2c(c1)nc1n2CCN(Cc2ccccc2)C1)c1ccccc1	D3 antag inconclusive
CCCCN(C)CCNC(=O)c1cc2c(-c3ccccc3F)nn(C)c2s1	D3 antag -95
CC1Cc2ccccc2N1CC(=O)Nc1ccc2c(c1)OCCCO2 (configuration not stated)	D3 ag 67
CC(C)CC1(C)NC(=O)N(CC(=O)Nc2ccc3c(c2)CCC3)C1=O (configuration not stated)	D3 antag -55
COc1ccc(N=Cc2cc(Cc3ccccc3Cl)cc([N+](=O)[O-])c2O)cc1OC	D3 antag -96
Cc1ccc(-c2nnc(Sc3nc4ccccc4o3)c3ccccc23)cc1	D3 antag inconclusive
COc1ccc(/C=C/C(=O)Nc2nc3n(n2)C(c2ccccc2)C=C(c2ccc(Cl)cc2)N3)cc1 (configuration not stated)	none (no result: B2AR arrestin, Integrin act MD, D3 antag)
CCc1c(C(=O)NNC(=S)NCCc2ccccc2)csc1C	D3 antag -66
COc1ccccc1C(=O)NCC(c1cccs1)N1CCc2ccccc21 (configuration not stated)	D3 antag -53.0
OCCCN1CCN(CCOc2ccccc2-c2ccccc2)CC1	D3 antag inconclusive
Cc1ccc(-n2nc(CO)c(C(=O)NC(C)c3ccccc3)n2)cc1C (configuration not stated)	none (no result: B2AR arrestin, Integrin act MD, D3 antag)
CCCC(=O)Nc1sc(C(=O)OC)c(C)c1C(N)=O	D3 antag -125.0
Cc1ccc(Nc2cc(C)c3ccc(O)cc3n2)cc1C	D3 antag -57
CCc1ccc(OCC(O)CN2CCCC2)cc1 (configuration not stated)	none

Source: PubChem
